Experimental data taken from PubChem BioAssay AID1347075 (National Center for Advancing Translational Sciences (NCATS), 2019).
Screen size: about 400,000 compounds; about 5,500 (1.4%) were called active. Inconclusive results (about 9%) are left out. This is one part of a sample in which actives are shown more often than they occur. Calls follow the shape of the dose curve; as a rule, active = well fitted cell-killing curve with a large enough effect; inconclusive = small, poorly fitted or top-dose-only effect, or effect the other way; inactive = flat fitted curve, though single readings scatter.

Assay: qHTS assay for MDR1-selective chemotherapeutics: Primary screen using the parental adenocarcinoma cell KB-3-1; also: nearly all actives have a fitted effect of over 60% in size
Settings: KB-3-1 viability, CellTiter-Glo ATP luminescence, 72 h; series mostly up to 46.1 µM; activity change, negative = cytotoxic: at the top concentration
Method in brief: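 Cells are dispensed, compounds pinned in, plates held at 37 °C for 72 h, then CellTiter-Glo is added and luminescence read after 10 minutes. Cell line: parental KB-3-1 in phenol-red-free DMEM, 10% FBS.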
% is scaled to controls: 0 for no effect and ±100 for the full control effect; potency is read from the fitted curve at half-maximal effect.

Structure (SMILES)	activity change, negative = cytotoxic	Potency
O=S(=O)(NCC(c1ccco1)N1CCOCC1)c1cc(F)ccc1F (centres undefined)	–	inactive
COc1ccc(Cn2cc(C(=O)c3ccc(C)cc3)c(=O)c3cc(OC)c(OC)cc32)cc1	11.2% (inactive)	–
CC1=Nc2cc(C(=O)N3CCC(C)CC3)ccc2Sc2ccc(Cl)cc21	-7.06% (inactive)	–
CC1CCN(C(=O)c2cccc(S(=O)(=O)N3CCCc4ccccc43)c2)CC1	-18.9% (inactive)	–
CCOc1ccc(N=C2NC(=O)S/C2=C\c2ccc(O)cc2)cc1	-1.86% (inactive)	–
O=C(NCc1ccccc1)C1CCN(S(=O)(=O)c2ccc3[nH]c(=O)ccc3c2)CC1	0.516% (inactive)	–
Cc1cccc(NC(=O)CCn2c(=O)oc3ccccc32)c1	-9.78% (inactive)	–
COc1ccc(-c2cc(C(=O)Nc3sc4c(c3C(N)=O)CCCC4)no2)cc1	15.2% (inactive)	–
COc1ccccc1CNC(=O)CCCn1c(=O)c2ccccc2n(CC(=O)Nc2ccc(C)cc2Cl)c1=O	1.36% (inactive)	–
Cc1c(-c2nsc(NC(=O)c3cccc(Cl)c3)n2)nnn1-c1ccccc1C(F)(F)F	–	23.1 µM (active)
O=C(NCc1ccc(F)cc1)c1ccc(Cn2c(SCc3ccc(F)cc3)nc3cccnc32)cc1	-6.9% (inactive)	–
CCC(=O)Nc1c(C(=O)N2CCN(c3ccc(F)cc3)CC2)oc2ccccc12	-8.2% (inactive)	–
Cc1oc2ccc(O)c(CN3CCCCC3)c2c1C(=O)Nc1cccc(C(F)(F)F)c1	-4.63% (inactive)	–
COc1ccc(CN2CCc3nc(Nc4ccccc4)ncc3C2)c(OC)c1OC	-1.65% (inactive)	–
COc1ccccc1CNC(=O)C(Cc1ccccc1)NS(=O)(=O)c1ccc2c(c1)oc(=O)n2C (centres undefined)	0.116% (inactive)	–
O=C(Cn1nc(C(F)(F)F)c2c1CCCC2)Nc1ccc(Cl)cc1	0.234% (inactive)	–
Cc1ccc(-c2nc(=N)sn2Cc2ccccc2)cc1	-13.7% (inactive)	–
Cc1ccc(CSc2oc(-c3cccs3)nc2S(=O)(=O)c2ccc(C)cc2)cc1	-8.61% (inactive)	–
CCN(CC)CCOc1ccc2c(c1)C(=NNC(=O)c1ccccn1)c1cc(OCCN(CC)CC)ccc1-2	–	14.6 µM (active)
COc1ccc(-c2c(C)nn3c(N4CCC(C(=O)NCCC(C)C)CC4)cc(C)nc23)cc1OC	-6.48% (inactive)	–
CCNC(=S)Nc1ccc2c(c1)c(=O)n(C)n2Cc1ccc(Cl)cc1	-0.0168% (inactive)	–
Cc1ccc(-c2ccc(CN3C(C)C(=O)N(Cc4cn(CCC5OCCCO5)nn4)CCS3(=O)=O)cc2)cc1 (centres undefined)	-18.8% (inactive)	–
COc1ccccc1CNC(=O)CCn1c(=O)c2ccccc2n(CC(=O)Nc2cccc(Cl)c2)c1=O	1.39% (inactive)	–
Cc1cccc(N2CCN(C(=O)c3cc4c(=O)oc5ccccc5c4s3)CC2C)c1 (centres undefined)	-10.4% (inactive)	–
O=C(Cn1nnc(-c2ccc3c(c2)OCO3)n1)NCc1ccco1	-9.57% (inactive)	–

Structure (SMILES)	activity change, negative = cytotoxic	Potency
CC(C)(C)NC(=O)CSc1nc(-c2ccc(F)cc2)cc(C(F)(F)F)n1	4.09% (inactive)	–
Fc1ccc(C(Nc2ccc(Cl)c(C(F)(F)F)c2)c2nnc(-c3ccccc3)o2)cc1 (centres undefined)	-5.25% (inactive)	–
CCc1c(C)nc2c(-c3ccccc3)c(C)nn2c1Nc1ccc(NC(C)=O)cc1	-2.98% (inactive)	–
C=CCSC1=C(C#N)C(c2cc(Br)c(O)c(OC)c2)CC(=O)N1 (centres undefined)	2.37% (inactive)	–
COc1ccc(CCNC(=O)c2ccc(-n3c(C)cc4c3CCCC4)cc2)cc1OC	2.17% (inactive)	–
CCN(CC)S(=O)(=O)c1ccc2c(c1)c(=O)c(C(=O)N1CCN(c3cccc(Cl)c3)CC1)cn2C	5.98% (inactive)	–
C/C(=N\NC(=O)c1ccoc1C)c1ccccc1O	–	14.6 µM (active)
Cc1nc2sc(C(=O)c3ccccc3)c(N)c2c2c1CCCC2	–	23.1 µM (active)
CCc1ccccc1NC(=O)Cc1ccc(NC(=O)N2CCCCc3ccccc32)cc1	0% (inactive)	–
COC(=O)c1ccccc1NC(=O)c1cc(-c2ccccc2O)no1	6% (inactive)	–
CNC(=O)c1ccsc1NC(=O)c1ccc(S(=O)(=O)N2CCc3ccccc32)cc1	-22.8% (inactive)	–
CN(C)c1ccc(/C=C/c2sc3ccccc3[n+]2CCCCBr)cc1	–	1.3 µM (active)
Cc1ccc(C(=O)Nc2cc3c(cc2N2CCCC2)n(C)c(=O)c(=O)n3C)cc1	6.25% (inactive)	–
COc1ccc(-n2nnc(-c3nsc(NC(=O)c4ccc(C)c(C)c4)n3)c2C)cc1Cl	1.71% (inactive)	–
CCCn1nc(C(=O)Nc2ccc3nc(C)sc3c2)c2ccccc2c1=O	-0.715% (inactive)	–
COc1ccc(C2c3c(oc4ccccc4c3=O)C(=O)N2Cc2ccc3c(c2)OCO3)cc1 (centres undefined)	-6.25% (inactive)	–
COc1ccccc1NC(=O)c1cc(Cl)nnc1Cl	–	23.1 µM (active)
Cc1ccccc1NC(=O)c1ccc(COc2ccc3c(C)cc(=O)oc3c2)cc1	4.61% (inactive)	–
Cc1ccc(CNC(=O)COc2ccc3c(c2)CCC3)cc1	22.2% (inactive)	–
CC(=O)Nc1ccc2nc(NC(=O)CS(=O)(=O)c3ccc(F)cc3)sc2c1	8.18% (inactive)	–
COc1ccc(C2C(C#N)=C(N)Oc3cc(N)ccc32)cc1OC (centres undefined)	–	16.4 µM (active)
Cc1ccc(OCCSc2nc(-c3cccs3)nc3cc(=O)[nH]n23)cc1Cl	-7.11% (inactive)	–
O=C1C[C@H]2C=CCc3cccc(c32)CN1Cc1ccccc1	-5.23% (inactive)	–
Cc1cccn2c(=O)c3cc(C(=O)NCCN4CCOCC4)c(=N)n(Cc4cccnc4)c3nc12	–	8.2 µM (active)
